Active and inactive are the calls of the source. The calls were made as follows: active = hit-call score of the fitted dose curve at least 0.9, where 1 is the maximum; inactive = score below 0.9.
How the values were obtained:
Conditions in all cases: mRNA level, 48 h; actives raise or lower the signal
[1] = read-out: Interleukin 6 Receptor (IL6R), IL6R (gene 3570); experiment: LTEA_HepaRG_IL6R: Life Technologies and Expression Analysis (LTEA) Assay for Interleukin 6 Receptor (IL6R) using HepaRG (AID 2283510)
Outline: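 Readout is IL6R transcript level by TaqMan qRT-PCR, normalized to three housekeeping genes and fitted bidirectionally against 0.5% DMSO controls. Human HepaRG cells received chemicals for 48 h in serum-free induction medium, highest concentration 100 uM.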

[2] = read-out: Potassium channel subfamily K member 1 (KCNK1), KCNK1 (gene 3775); experiment: LTEA_HepaRG_KCNK1: Life Technologies and Expression Analysis (LTEA) Assay for Potassium channel subfamily K member 1 (KCNK1) using HepaRG (AID 2283511)
Outline: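 Differentiated human HepaRG cells in serum-free induction medium were exposed in duplicate for 48 h to 8 half-log concentrations up to 100 uM in 0.5% DMSO. KCNK1 mRNA was measured by TaqMan qRT-PCR, normalized to ACTB, GAPDH and POLR2A, and fitted bidirectionally versus DMSO.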

[3] = read-out: Keratin 19 (KRT19), KRT19 (gene 3880); experiment: LTEA_HepaRG_KRT19: Life Technologies and Expression Analysis (LTEA) Assay for Keratin 19 (KRT19) using HepaRG (AID 2283512)
Outline: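 HepaRG, 48 h chemical exposure, 8-pt half-log CRC from 100 uM, 0.5% DMSO vehicle, duplicates. Readout: TaqMan qRT-PCR of KRT19 mRNA, housekeeping-normalized (ACTB/GAPDH/POLR2A). Bidirectional fit vs DMSO baseline.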

[4] = read-out: JUN Transcription Factor, JUN (gene 3725); experiment: LTEA_HepaRG_JUN: Life Technologies and Expression Analysis (LTEA) Assay for JUN Transcription Factor using HepaRG (AID 2283513)
Outline: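 Cells plated 48 h, medium switched to serum-free induction medium, then dosed 48 h (100 uM top, half-log dilutions, 0.5% DMSO). RNA isolated; JUN measured by qRT-PCR against three housekeeping genes; gain or loss fitted relative to DMSO.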

[5] = read-out: Lipase C (LIPC), LIPC (gene 3990); experiment: LTEA_HepaRG_LIPC: Life Technologies and Expression Analysis (LTEA) Assay for Lipase C (LIPC) using HepaRG (AID 2283514)
Outline: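 Differentiated human HepaRG cells in serum-free induction medium were exposed in duplicate for 48 h to eight concentrations (top 100 uM, half-log steps, 0.5% DMSO). LIPC mRNA was quantified by TaqMan qRT-PCR, normalized to ACTB, GAPDH and POLR2A, with bidirectional fitting versus DMSO.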

[6] = read-out: Lipoprotein lipase (LPL), LPL (gene 4023); experiment: LTEA_HepaRG_LPL: Life Technologies and Expression Analysis (LTEA) Assay for Lipoprotein lipase (LPL) using HepaRG (AID 2283515)
Outline: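 Differentiated human HepaRG cells in serum-free induction medium were exposed in duplicate for 48 h to eight half-log concentrations (top 100 uM) in 0.5% DMSO. LPL mRNA was quantified by TaqMan qRT-PCR, normalized to ACTB, GAPDH and POLR2A.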

[7] = read-out: MicroRNA 122 (MIR122), gene 406906; experiment: LTEA_HepaRG_MIR122: Life Technologies and Expression Analysis (LTEA) Assay for MicroRNA 122 (MIR122) using HepaRG (AID 2283516); also: the transcript read is the microRNA miR-122
Outline: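 HepaRG plated 48 h, switched to serum-free induction medium, then treated in duplicate for 48 h (100 uM top, half-log steps, 0.5% DMSO vehicle). RNA isolated, qRT-PCR performed, concentration-response fitted both directions relative to DMSO.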

[8] = read-out: matrix metalloproteinase-10 (MMP10), MMP10 (gene 4319); experiment: LTEA_HepaRG_MMP10: Life Technologies and Expression Analysis (LTEA) Assay for matrix metalloproteinase-10 (MMP10) using HepaRG (AID 2283517)
Outline: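 HepaRG, collagen I, ~100,000 cells/well; serum-free induction medium; 48 h exposure, duplicate, 8-pt half-log to 100 uM, 0.5% DMSO. Readout: TaqMan qRT-PCR, normalized to ACTB/GAPDH/POLR2A; bidirectional fit vs DMSO.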

MYC, MYC (gene 4609) = experiment: LTEA_HepaRG_MYC: Life Technologies and Expression Analysis (LTEA) Assay for MYC using HepaRG (AID 2283518)
Outline: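 qRT-PCR read-out of MYC transcript (Fluidigm TaqMan, housekeeping-normalized) after 48 h chemical exposure of HepaRG cells; eight concentrations, top 100 uM, half-log steps. Bidirectional curve fitting against 0.5% DMSO vehicle baseline.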

[9] = read-out: matrix metalloproteinase-3 (MMP3), MMP3 (gene 4314); experiment: LTEA_HepaRG_MMP3: Life Technologies and Expression Analysis (LTEA) Assay for matrix metalloproteinase-3 (MMP3) using HepaRG (AID 2283519)
Outline: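 Differentiated human HepaRG cells, plated 48 h on collagen I, were exposed in duplicate for 48 h in serum-free induction medium to eight half-log concentrations up to 100 uM in 0.5% DMSO. MMP3 mRNA was quantified by TaqMan qRT-PCR, normalised to ACTB, GAPDH and POLR2A.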

[10] = read-out: Paternally Expressed 10 (PEG10), PEG10 (gene 23089); experiment: LTEA_HepaRG_PEG10: Life Technologies and Expression Analysis (LTEA) Assay for Paternally Expressed 10 (PEG10) using HepaRG (AID 2283520)
Outline: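 HepaRG, 48 h post-plating → serum-free induction medium → 48 h chemical exposure (duplicate, 8-pt, max 100 uM, half-log, 0.5% DMSO) → lysis in RLT → TaqMan qRT-PCR for PEG10, ACTB/GAPDH/POLR2A normalisation.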

[11] = read-out: Protein phosphatase 2A (PPP2R4), PTPA (gene 5524); experiment: LTEA_HepaRG_PPP2R4: Life Technologies and Expression Analysis (LTEA) Assay for Protein phosphatase 2A (PPP2R4) using HepaRG (AID 2283522)
Outline: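 Readout is PPP2R4 transcript level by microfluidic qRT-PCR after 48 h chemical treatment of human HepaRG liver cells. Concentrations spanned 100 uM downward in half-log steps; gain or loss of signal was fitted relative to DMSO.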

[12] = read-out: Phosphatase and tensin (PTEN), PTEN (gene 5728); experiment: LTEA_HepaRG_PTEN: Life Technologies and Expression Analysis (LTEA) Assay for Phosphatase and tensin (PTEN) using HepaRG (AID 2283523)
Outline: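 Differentiated human HepaRG cells, plated 48 h then switched to serum-free induction medium, were exposed in duplicate for 48 h to eight half-log concentrations up to 100 uM in 0.5% DMSO. PTEN mRNA measured by TaqMan qRT-PCR, normalized to ACTB/GAPDH/POLR2A, bidirectional fit versus DMSO.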

[13] = read-out: solute carrier (SLC22A1), SLC22A1 (gene 6580); experiment: LTEA_HepaRG_SLC22A1: Life Technologies and Expression Analysis (LTEA) Assay for solute carrier (SLC22A1) using HepaRG (AID 2283524)
Outline: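 Human HepaRG cells were plated 48 h, switched to serum-free induction medium, then exposed in duplicate for 48 h to 8-point half-log series from 100 uM in 0.5% DMSO. SLC22A1 mRNA measured by qRT-PCR, normalized to ACTB/GAPDH/POLR2A, fitted bidirectionally versus DMSO.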

[14] = read-out: Nuclear factor erythroid 2-related factor 2 (Homo sapiens) (UniProt Q16236); experiment: LTEA_HepaRG_NFE2L2: Life Technologies and Expression Analysis (LTEA) Assay for Nuclear factor erythroid 2-related factor 2 (NFE2L2) Transcription Factor using HepaRG (AID 2283527);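 as to outcome: TaqMan qRT-PCR transcript level normalised to ACTB GAPDH and POLR2A housekeeping genes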
Outline: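 Differentiated human HepaRG cells in serum-free induction medium were exposed for 48 h to eight concentrations (top 100 uM, half-log dilutions, 0.5% DMSO), in duplicate. NFE2L2 mRNA was quantified by TaqMan qRT-PCR, normalized to ACTB, GAPDH and POLR2A, with bidirectional fitting versus DMSO.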

[15] = read-out: succinate dehydrogenase complex iron sulfur subunit B (SDHB), SDHB (gene 6390); experiment: LTEA_HepaRG_SDHB: Life Technologies and Expression Analysis (LTEA) Assay for succinate dehydrogenase complex iron sulfur subunit B (SDHB) using HepaRG (AID 2283528)
Outline: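 HepaRG, 48 h exposure, 8-pt half-log series from 100 uM in 0.5% DMSO, duplicates. Readout: SDHB mRNA by Fluidigm qRT-PCR vs housekeeping genes; bidirectional fit relative to DMSO.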

[16] = read-out: Signal transducer and activator of transcription 3 (Homo sapiens) (UniProt P40763); experiment: LTEA_HepaRG_STAT3: Life Technologies and Expression Analysis (LTEA) Assay for Signal transducer and activator of transcription (STAT3) using HepaRG (AID 2283529)
Outline: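 Differentiated human HepaRG cells in serum-free induction medium were exposed in duplicate for 48 h to eight half-log concentrations up to 100 uM in 0.5% DMSO. STAT3 mRNA was quantified by TaqMan qRT-PCR, normalized to ACTB, GAPDH and POLR2A, and fitted bidirectionally against DMSO.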

[17] = read-out: Nuclear factor NF-kappa-B p105 subunit (Homo sapiens) (UniProt P19838); experiment: LTEA_HepaRG_NFKB1: Life Technologies and Expression Analysis (LTEA) Assay for Nuclear Factor Kappa B Subunit 1 (NFKB1) using HepaRG (AID 2283521);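 also: TaqMan qRT-PCR transcript normalised to ACTB GAPDH and POLR2A housekeeping genes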
Outline: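 Differentiated human HepaRG cells were exposed for 48 h in serum-free induction medium to eight concentrations (top 100 uM, half-log steps, 0.5% DMSO), in duplicate. NFKB1 mRNA was measured by TaqMan qRT-PCR, normalized to ACTB/GAPDH/POLR2A, and fitted bidirectionally against DMSO.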

[18] = read-out: Pyruvate Dehydrogenase Kinase 4 (PDK4), PDK4 (gene 5166); experiment: LTEA_HepaRG_PDK4: Life Technologies and Expression Analysis (LTEA) Assay for Pyruvate Dehydrogenase Kinase 4 (PDK4) using HepaRG (AID 2283525)
Outline: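 Differentiated human HepaRG cells, pre-cultured 48 h, were exposed in duplicate for 48 h in serum-free induction medium to eight half-log concentrations up to 100 uM in 0.5% DMSO. PDK4 mRNA was quantified by qRT-PCR, normalized to ACTB, GAPDH and POLR2A, bidirectional fitting versus DMSO.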

Nuclear factor NF-kappa-B p105 subunit (Homo sapiens), sequence (P19838 whole entry, looked up): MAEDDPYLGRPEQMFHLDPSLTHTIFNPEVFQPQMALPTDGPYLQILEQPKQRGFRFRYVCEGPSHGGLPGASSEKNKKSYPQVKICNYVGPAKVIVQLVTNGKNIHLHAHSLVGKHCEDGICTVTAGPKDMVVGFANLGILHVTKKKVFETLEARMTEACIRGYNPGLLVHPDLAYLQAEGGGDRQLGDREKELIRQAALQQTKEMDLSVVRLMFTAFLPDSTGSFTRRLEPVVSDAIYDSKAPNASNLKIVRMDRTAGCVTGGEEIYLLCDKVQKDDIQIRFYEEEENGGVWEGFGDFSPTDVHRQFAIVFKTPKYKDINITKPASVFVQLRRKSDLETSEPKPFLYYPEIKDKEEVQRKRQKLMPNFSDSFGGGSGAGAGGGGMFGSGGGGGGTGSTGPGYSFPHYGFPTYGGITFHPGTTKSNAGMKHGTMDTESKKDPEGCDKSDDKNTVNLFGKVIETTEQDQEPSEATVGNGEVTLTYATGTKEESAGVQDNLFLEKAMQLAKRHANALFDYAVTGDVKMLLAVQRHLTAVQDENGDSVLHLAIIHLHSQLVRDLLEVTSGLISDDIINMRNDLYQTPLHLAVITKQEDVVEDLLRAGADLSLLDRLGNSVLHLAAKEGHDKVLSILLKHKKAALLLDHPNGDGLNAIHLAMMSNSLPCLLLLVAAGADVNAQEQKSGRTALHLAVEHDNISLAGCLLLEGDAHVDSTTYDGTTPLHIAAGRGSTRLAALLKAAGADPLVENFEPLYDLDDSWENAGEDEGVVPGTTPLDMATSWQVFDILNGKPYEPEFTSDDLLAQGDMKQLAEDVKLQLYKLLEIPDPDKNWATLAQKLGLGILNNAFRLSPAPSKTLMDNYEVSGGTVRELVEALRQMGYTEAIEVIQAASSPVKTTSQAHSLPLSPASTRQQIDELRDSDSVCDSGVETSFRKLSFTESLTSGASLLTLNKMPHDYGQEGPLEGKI
Nuclear factor erythroid 2-related factor 2 (Homo sapiens), sequence (Q16236 whole entry, looked up): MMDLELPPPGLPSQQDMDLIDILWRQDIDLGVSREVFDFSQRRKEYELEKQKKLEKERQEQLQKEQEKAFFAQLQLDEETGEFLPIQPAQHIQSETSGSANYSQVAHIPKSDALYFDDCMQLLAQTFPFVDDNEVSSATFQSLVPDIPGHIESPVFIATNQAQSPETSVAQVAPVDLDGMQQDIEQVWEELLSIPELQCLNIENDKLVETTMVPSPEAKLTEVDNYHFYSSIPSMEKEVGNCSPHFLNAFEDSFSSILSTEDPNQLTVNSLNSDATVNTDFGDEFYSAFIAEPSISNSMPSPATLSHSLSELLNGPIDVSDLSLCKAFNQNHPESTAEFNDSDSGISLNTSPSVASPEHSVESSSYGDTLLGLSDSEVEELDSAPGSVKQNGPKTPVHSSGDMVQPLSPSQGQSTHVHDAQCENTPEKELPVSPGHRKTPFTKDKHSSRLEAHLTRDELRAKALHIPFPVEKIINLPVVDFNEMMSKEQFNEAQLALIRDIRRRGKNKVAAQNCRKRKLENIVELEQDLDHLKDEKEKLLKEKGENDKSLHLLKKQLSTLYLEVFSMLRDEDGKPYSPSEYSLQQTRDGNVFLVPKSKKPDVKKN
Signal transducer and activator of transcription 3 (Homo sapiens), sequence (P40763 whole entry, looked up): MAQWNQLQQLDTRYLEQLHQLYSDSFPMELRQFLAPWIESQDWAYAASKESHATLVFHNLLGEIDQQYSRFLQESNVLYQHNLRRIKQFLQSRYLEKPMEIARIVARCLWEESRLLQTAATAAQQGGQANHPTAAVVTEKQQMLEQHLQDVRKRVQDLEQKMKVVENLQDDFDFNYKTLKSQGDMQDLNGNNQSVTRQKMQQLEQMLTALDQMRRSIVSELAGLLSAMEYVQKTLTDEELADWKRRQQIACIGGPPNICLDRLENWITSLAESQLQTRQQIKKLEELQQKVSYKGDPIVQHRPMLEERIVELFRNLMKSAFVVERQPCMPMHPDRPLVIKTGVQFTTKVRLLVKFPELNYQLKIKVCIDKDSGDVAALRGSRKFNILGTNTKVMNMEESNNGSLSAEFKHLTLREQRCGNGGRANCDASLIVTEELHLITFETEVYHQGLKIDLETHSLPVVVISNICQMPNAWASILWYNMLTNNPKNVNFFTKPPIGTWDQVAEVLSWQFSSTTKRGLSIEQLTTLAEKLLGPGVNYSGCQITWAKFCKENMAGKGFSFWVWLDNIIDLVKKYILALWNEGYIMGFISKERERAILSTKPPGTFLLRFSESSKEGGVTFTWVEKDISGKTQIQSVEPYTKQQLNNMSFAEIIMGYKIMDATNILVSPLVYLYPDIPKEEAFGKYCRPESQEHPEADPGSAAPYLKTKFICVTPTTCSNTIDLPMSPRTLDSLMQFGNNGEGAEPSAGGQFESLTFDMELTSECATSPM

N#Cc1c(Cl)c(Cl)c(Cl)c(C#N)c1Cl
outcome [1]: inactive
outcome [2]: inactive
AC50 [3]: 12.7 µM (active)
outcome [4]: inactive
AC50 [5]: 50 µM (active)
AC50 [6]: 18 µM (active)
AC50 [7]: 90.9 µM (active)
AC50 [8]: 15.6 µM (active)
AC50 (MYC, MYC (gene 4609)): 50 µM (active)
AC50 [9]: 21 µM (active)
outcome [10]: inactive
outcome [11]: inactive
AC50 [12]: 68.7 µM (active)
AC50 [13]: 61.5 µM (active)
outcome [14]: inactive
outcome [15]: inactive
outcome [16]: inactive

COP(=S)(OC)Oc1ccc(SC)c(C)c1
outcome [1]: inactive
outcome [2]: inactive
outcome [3]: inactive
outcome [4]: inactive
outcome [5]: inactive
outcome [6]: inactive
outcome [7]: inactive
outcome (MYC, MYC (gene 4609)): inactive
AC50 [9]: 50 µM (active)
AC50 [10]: 9.92 µM (active)
outcome [17]: inactive
outcome [11]: inactive
outcome [12]: inactive
outcome [13]: inactive
outcome [18]: inactive
outcome [14]: inactive
outcome [15]: inactive
outcome [16]: inactive

CC1(C)C(C=C(Cl)Cl)C1C(=O)OC(C#N)c1ccc(F)c(Oc2ccccc2)c1 (stereo unspecified)
outcome [1]: inactive
outcome [2]: inactive
outcome [3]: inactive
outcome [4]: inactive
outcome [5]: inactive
outcome [6]: inactive
outcome [7]: inactive
outcome (MYC, MYC (gene 4609)): inactive
outcome [9]: inactive
outcome [10]: inactive
outcome [17]: inactive
outcome [11]: inactive
outcome [12]: inactive
outcome [13]: inactive
AC50 [14]: 50 µM (active)
outcome [15]: inactive
outcome [16]: inactive

CCN(CC)C(=O)SCc1ccc(Cl)cc1
outcome [1]: inactive
outcome [2]: inactive
outcome [3]: inactive
outcome [4]: inactive
outcome [5]: inactive
outcome [6]: inactive
outcome [7]: inactive
outcome (MYC, MYC (gene 4609)): inactive
outcome [9]: inactive
outcome [10]: inactive
outcome [17]: inactive
outcome [11]: inactive
outcome [12]: inactive
outcome [13]: inactive
outcome [14]: inactive
outcome [15]: inactive
outcome [16]: inactive

CC(C)(C)C(O)/C(=C\c1ccc(Cl)cc1Cl)n1cncn1 (stereo unspecified)
AC50 [1]: 50 µM (active)
AC50 [2]: 71.6 µM (active)
outcome [3]: inactive
AC50 [4]: 72.7 µM (active)
AC50 [5]: 21.5 µM (active)
AC50 [6]: 12.4 µM (active)
outcome [7]: inactive
outcome [8]: inactive
outcome (MYC, MYC (gene 4609)): inactive
outcome [9]: inactive
AC50 [10]: 62.5 µM (active)
AC50 [11]: 85.9 µM (active)
AC50 [12]: 79.1 µM (active)
AC50 [18]: 29.4 µM (active)
AC50 [14]: 75.3 µM (active)
outcome [15]: inactive
outcome [16]: inactive

From PubChem BioAssay (EPA / NIEHS)
